Screening data as filed in PubChem BioAssay.
Rows were chosen to be rich in hits. Some 4.3% of all compounds tested hit in one or more screens of this group.
Bead autofluor = flagged as autofluorescent in microsphere protease counterscreen | compound autofluorescence counterscreen, microsphere flow cytometry; active compounds read high | fluorescence intensity (test concentration not listed) | hit rate 3.1% among 360,000; in the data active = fluorescence intensity above about 16000; inconclusive = no clear call, values can overlap the other calls
BoNT-A LC inh2 = BoNT A light chain protease inhibition. multiplex microsphere protease substrate cleavage, flow cytometry. inhibition, % at 10 µM. hit rate 0.17% among 360,000. AID 588499
MazEF act = MazEF (E. coli) toxin RNase activation; hit rate 0.32% among 350,000; FAM/BHQ RNA-DNA oligo cleavage fluorescence, 5 h; activation, % at 20 µM; P0AE70; in the data active = activation above about 50%
BoNT F protease = blocks Botulinum neurotoxin F light chain protease | AID 588497 | hit rate 0.22% among 360,000 | Multiplex microsphere protease cleavage assay, flow cytometry | inhibition, % at 10 µM; in the data active = inhibition above about 35%, passing the limit was not always enough; inconclusive = no clear call, values can overlap the other calls
Anthrax LF inh2 = anthrax lethal factor protease inhibition; hit rate 0.12% among 360,000; AID 588501; inhibition, % at 10 µM; P15917; multiplex microsphere protease cleavage assay, LF
PfHsp40 rescue = restores yeast growth despite PfHsp40 toxicity; hit rate 0.68% among 340,000; AID 504582; S. cerevisiae expressing PfHsp40, growth rescue, ATP luminescence; growth rescue, % at 12.5 µM; in the data active = growth rescue above about 28%, passing the limit was not always enough; inconclusive = no clear call, values can overlap the other calls;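 also: yeast W303a lacking pdr1 and pdr3 grown in galactose medium; growth measured after three days at 30 °C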
Hits are given with their value; 0 = inactive; ? = inconclusive; - = not tested or not shown. Rule as the data show it, unless noted: active = inhibition above about 30%; inconclusive = no clear call, values can overlap the other calls; inactive = below that.

SMILES	Bead autofluor	BoNT-A LC inh2	MazEF act	BoNT F protease	Anthrax LF inh2	PfHsp40 rescue
CN(C)C(=O)N1CCCC(C(=O)NCCc2ccccc2)C1 (stereo not drawn)	24323	0	0	0	0	0
CC1CCN(C(=O)C(=O)c2cn(CC(=O)N3CCCCCC3)c3ccccc23)CC1	0	37.2	0	0	37.6	0
O=C(NCCCN1CCN(Cc2ccccc2)CC1)c1nnc(Cc2c(F)cccc2Cl)o1	19523	0	0	0	0	0
CC(C)CC(=O)NCCc1ccncc1	22906	0	0	0	0	0
CC(C)c1[nH]c(=O)c(C#N)c2c1COC(C)(C)C2	21618	0	0	0	0	0
Cc1ccc(NC(=O)COC(=O)c2cccnc2)c(C)c1	0	0	0	0	0	0
CCc1nc2c(OCc3cc(Cl)cc(Cl)c3)cccn2c1N(C)C(=O)Nc1ccccc1OC	0	0	-	0	0	-
OCCC#Cc1c(-c2ccsc2)sc2ccccc12	0	0	0	0	0	56
CC1CN=C(c2ccccc2)O1 (stereo not drawn)	0	0	0	0	0	0
O=C(O)C(F)=C1c2ccccc2-c2ccccc21	-	-	0	-	-	-
COc1ccc(-c2sc3ccccc3c2C#Cc2cncn2C)cc1	0	0	0	0	0	414
COC(=O)c1sc(=S)n(-c2cccc(Cl)c2)c1N	26583	0	0	0	0	0
Cc1c(OCc2nn[nH]n2)ccc2c3c(c(=O)oc12)CCC(C)C3 (stereo not drawn)	22299	?	0	0	0	0
CCOC(=O)C1=C(C)Nc2sc(C(=O)c3ccc(OC)cc3)c(N)c2C1c1ccc(C(=O)OC)cc1 (stereo not drawn)	0	30	0	0	0	0
Cc1cc(N2CCN(C)CC2)nc2ccc(NC(=S)NCCN3CCc4ccccc4C3)cc12	0	0	0	0	0	48.7
Cc1cc(NC(=O)CSc2nc(N)c(NC(=O)c3ccco3)c(=O)[nH]2)no1	0	0	0	0	0	0
CON/C=C(\C=Nc1ccc(Cl)cc1)c1ncc(C(F)(F)F)cc1Cl	23332	0	0	0	0	0
O=C(/C=C/c1cc([N+](=O)[O-])ccc1OC(F)F)Nc1cccc2ccccc12	0	0	0	0	0	0
C/C(CCc1ccc2c(c1)OCO2)=N\NC(=S)NC(C)C	0	0	0	0	0	0
COc1ccc(CNc2nc3c(c(=O)n(Cc4ccc(Cl)cc4)c(=O)n3C)n2C)cc1	16319	0	0	0	0	0
COc1cccc2cc(C(C)=O)c(=O)oc12	19894	0	0	0	0	0
CCOc1cc(C)c(Cl)cc1S(=O)(=O)NC1CC(C)(C)NC(C)(C)C1	0	0	0	0	0	0
COc1ccc(CCNC(=O)C2CCCN(c3nc4ccccc4s3)C2)cc1OC (stereo not drawn)	0	0	0	0	0	0
CCN(CC(=O)NCCC1=CCCCC1)S(=O)(=O)c1ccccc1	0	0	0	0	0	0
COc1ccc(C)cc1N(CC(=O)N1CCCC1)S(C)(=O)=O	0	0	0	0	0	0
SMILES	Bead autofluor	BoNT-A LC inh2	MazEF act	BoNT F protease	Anthrax LF inh2	PfHsp40 rescue
Cc1ccc2nc(N(CCCN(C)C)C(=O)c3ccc4ncsc4c3)sc2c1	0	0	0	0	0	0
COCCNC(=O)C(c1ccco1)N(C(=O)Cn1nnc2ccccc21)c1ccccc1C (stereo not drawn)	0	0	0	0	0	0
COCC(=O)Nc1c(C(=O)Nc2ccccc2OC)oc2ccccc12	23967	0	0	0	0	0
O=C(N/N=C/c1c(O)ccc2ccccc12)c1cccnc1	0	0	0	0	0	0
COc1cc(Cl)c(S(=O)(=O)NCCCn2ccnc2)cc1Cl	0	0	0	0	0	0
CCCCOC(=O)c1cc(=O)[nH]c2ccccc12	22271	0	0	0	0	0
C=CCNC(=S)NNC(=O)c1cccn(Cc2ccc(Cl)cc2)c1=O	?	?	0	?	?	0
Cc1c(C(=O)NCCSCc2cccc(C(F)(F)F)c2)cnn1-c1ccc(F)cc1	0	?	0	?	0	101
Nc1cc(N)nc(SCC(=O)N2CCN(S(=O)(=O)c3ccccc3)CC2)n1	0	0	0	0	0	0
